Test results from PubChem BioAssay.
Unmarked numbers belong to inactive results. For some of these results: Results with a measured potency or affinity are listed apart. The source made the active and inactive calls. Unless noted, the rule behind the calls is not given here.

Experiments:
[1] = antimalarial activity against Dd2 strain (AID 2302;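 active = growth inhibition above 50% at the single 2 µM test dose, taken to imply half-maximal potency below 2 µM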;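 note: 0% = DMSO untreated growth and 100% = chloroquine plus artemisinin killed control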); settings: P. falciparum Dd2 in RBCs, LDH growth readout, 72 h; at 2 µM; hits give high values
[2] = human hepatoma cell viability loss – ATP luminescence, cytotoxicity control for P. falciparum antimalarial project, primary screen (AID 2303;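 active = inhibition above 50%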;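 note: 0% = DMSO wells and 100% = digitonin-killed cells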); settings: HepG2 viability, 24-48 h, at 10 µM, hits give high values
[3] = molecular target: L-lactate dehydrogenase (Plasmodium falciparum (isolate CDC / Honduras)) (UniProt Q27743); test: PfLDH activity inhibition – cell lysate, 3D7 strain, counter-screen for P. falciparum growth inhibition project (AID 2304);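 note: 0% = vehicle and 100% = reference inhibitor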; settings: P. falciparum 3D7 crude extract, LDH APAD/NBT absorbance; at 2 µM; hits give high values
[4] = inhibition of 3D7 malaria parasite growth – strain 3D7 (AID 2306);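 note: 0% = DMSO wells and 100% = chloroquine plus artemisinin control wells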; settings: P. falciparum 3D7 erythrocytic growth, LDH absorbance, 72 h; at 2 µM; hits give high values
[5] = molecular target: Calcium-dependent protein kinase 1 (Plasmodium falciparum (isolate 3D7)) (UniProt P62344); test: PfCDPK1 kinase inhibitors, biochemical, TCAMS library (AID 1159585; cut-off not given, nearly all actives have IC50 up to about 0.98 µM;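 note: inhibitors leave more ATP so luminescence rises with inhibition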); settings: recombinant PfCDPK1, Kinase-Glo ATP depletion luminescence
[6] = molecular target: Plasmodium falciparum protein kinase 6 (PK6, PF3D7_1337100) (UniProt Q8IDW1); test: PfPK6 kinase inhibitors, biochemical, TCAMS library (AID 1159586); settings: recombinant PfPK6, Kinase-Glo ATP depletion luminescence
[7] = molecular target: Protein kinase 7 (PK7), Plasmodium falciparum 3D7 (PF3D7_0213400) (UniProt Q7YTF7); test: inhibition of Plasmodium PK7 catalytic activity – biochemical, TCAMS antimalarial set, Kinase-Glo luminescence (AID 1159587); settings: recombinant PfPK7, Kinase-Glo ATP depletion luminescence
[8] = molecular target: Calcium-dependent protein kinase 4 (Plasmodium falciparum (isolate 3D7)) (UniProt Q8IBS5); test: PfCDPK4 kinase inhibitors, biochemical, TCAMS library (AID 1159588; cut-off not given, nearly all actives have IC50 up to about 0.91 µM); settings: recombinant PfCDPK4, Kinase-Glo ATP depletion luminescence
Chain of Calcium-dependent protein kinase 4 (Plasmodium falciparum (isolate 3D7)) (Q8IBS5 whole entry, looked up): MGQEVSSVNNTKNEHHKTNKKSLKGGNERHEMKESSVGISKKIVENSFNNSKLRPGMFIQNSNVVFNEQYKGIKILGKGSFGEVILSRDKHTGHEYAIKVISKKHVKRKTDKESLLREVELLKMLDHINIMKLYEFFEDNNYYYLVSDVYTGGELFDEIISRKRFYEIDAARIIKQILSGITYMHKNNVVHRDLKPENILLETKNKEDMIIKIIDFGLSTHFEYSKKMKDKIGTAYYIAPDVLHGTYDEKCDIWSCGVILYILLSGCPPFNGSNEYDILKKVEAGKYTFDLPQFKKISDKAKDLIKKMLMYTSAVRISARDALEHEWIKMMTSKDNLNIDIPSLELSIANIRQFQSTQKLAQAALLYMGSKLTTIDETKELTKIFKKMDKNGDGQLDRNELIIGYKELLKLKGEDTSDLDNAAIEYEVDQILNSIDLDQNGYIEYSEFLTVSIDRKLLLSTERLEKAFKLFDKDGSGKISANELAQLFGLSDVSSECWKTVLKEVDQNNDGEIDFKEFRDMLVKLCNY

Chain of Protein kinase 7 (PK7), Plasmodium falciparum 3D7 (PF3D7_0213400) (Q7YTF7 1-343): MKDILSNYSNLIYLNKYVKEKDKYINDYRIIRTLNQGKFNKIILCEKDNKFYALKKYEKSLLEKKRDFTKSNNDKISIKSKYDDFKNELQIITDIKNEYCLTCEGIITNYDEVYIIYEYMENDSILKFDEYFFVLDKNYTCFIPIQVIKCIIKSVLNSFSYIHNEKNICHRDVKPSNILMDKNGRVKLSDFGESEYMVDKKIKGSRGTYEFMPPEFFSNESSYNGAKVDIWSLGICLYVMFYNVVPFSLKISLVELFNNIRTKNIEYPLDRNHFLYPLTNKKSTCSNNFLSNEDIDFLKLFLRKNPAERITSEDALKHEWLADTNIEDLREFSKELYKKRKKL
Chain of Plasmodium falciparum protein kinase 6 (PK6, PF3D7_1337100) (Q8IDW1 1-305): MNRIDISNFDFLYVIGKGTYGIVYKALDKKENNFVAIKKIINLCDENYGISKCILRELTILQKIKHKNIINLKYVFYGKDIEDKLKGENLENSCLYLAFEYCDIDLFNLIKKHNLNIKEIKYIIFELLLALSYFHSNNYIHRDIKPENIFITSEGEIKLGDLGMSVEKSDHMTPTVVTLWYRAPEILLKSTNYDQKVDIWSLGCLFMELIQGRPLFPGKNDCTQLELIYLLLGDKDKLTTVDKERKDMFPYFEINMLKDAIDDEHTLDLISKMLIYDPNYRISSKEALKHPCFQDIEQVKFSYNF
Chain of L-lactate dehydrogenase (Plasmodium falciparum (isolate CDC / Honduras)) (Q27743 whole entry, looked up): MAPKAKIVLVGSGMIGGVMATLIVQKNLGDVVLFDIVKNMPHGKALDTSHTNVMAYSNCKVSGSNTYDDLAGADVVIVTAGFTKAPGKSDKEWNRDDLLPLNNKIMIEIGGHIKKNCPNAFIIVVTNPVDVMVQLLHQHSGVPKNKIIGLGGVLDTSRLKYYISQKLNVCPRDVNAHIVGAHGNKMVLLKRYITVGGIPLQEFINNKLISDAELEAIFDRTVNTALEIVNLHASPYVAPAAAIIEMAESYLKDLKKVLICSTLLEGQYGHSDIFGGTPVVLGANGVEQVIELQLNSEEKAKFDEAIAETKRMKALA
Chain of Calcium-dependent protein kinase 1 (Plasmodium falciparum (isolate 3D7)) (P62344 whole entry, looked up): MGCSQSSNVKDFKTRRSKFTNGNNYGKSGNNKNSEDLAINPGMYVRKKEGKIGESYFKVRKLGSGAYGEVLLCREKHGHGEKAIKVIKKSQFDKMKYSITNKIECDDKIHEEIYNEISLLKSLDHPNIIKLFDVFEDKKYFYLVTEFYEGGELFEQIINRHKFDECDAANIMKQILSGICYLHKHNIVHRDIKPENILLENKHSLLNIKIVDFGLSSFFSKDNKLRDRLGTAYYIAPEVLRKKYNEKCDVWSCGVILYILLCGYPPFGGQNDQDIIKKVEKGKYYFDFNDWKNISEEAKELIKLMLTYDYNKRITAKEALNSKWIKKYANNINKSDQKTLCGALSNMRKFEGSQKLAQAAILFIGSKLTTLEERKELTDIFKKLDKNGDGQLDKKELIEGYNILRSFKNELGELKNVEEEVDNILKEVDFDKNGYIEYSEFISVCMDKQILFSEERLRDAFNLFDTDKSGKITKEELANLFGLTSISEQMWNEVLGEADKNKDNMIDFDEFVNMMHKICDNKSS

| Compound | growth inhibition [1] | inhibition [2] | inhibition [3] [%] | growth inhibition [4] | outcome [5] | outcome [6] | outcome [7] | outcome [8] |
| --- | --- | --- | --- | --- | --- | --- | --- | --- |
| CN(C(=O)Nc1ccc(C(F)(F)F)cc1)C1CCN(CCCCCNC(=O)/C=C/c2ccc(Cl)c(Cl)c2)CC1 | 38% | 57% (active) | -3 | 101% (active) | inactive | inactive | inactive | inactive |
| COC(=O)Cn1c2ccccc2c2c(N)c(C(=O)OC)c(C)nc21 | 1% | 0% | 4 | 93% (active) | inactive | inactive | inactive | inactive |
| N#Cc1ccccc1C1CCN(C2CCC(Nc3cc(-c4cccnc4)ccn3)CC2)CC1 (centres undefined) | 78% (active) | 38% | 5 | 100% (active) | inactive | inactive | inactive | inactive |
| CC(C)C[C@H](NC(=O)c1cc2cc(OCCN3CCNCC3)ccc2o1)C(=O)NC1CC[C@@H](C)N(C(=O)Nc2ccc(Cl)cc2)CC1=O (some centres undefined) | 92% (active) | -3% | 6 | 90% (active) | inactive | inactive | inactive | inactive |
| COc1ccc2nccc([C@@H](O)CN3CCC(NCc4ccc5sc(=O)[nH]c5c4)CC3)c2c1 | -3% | 1% | -3 | 98% (active) | inactive | inactive | inactive | inactive |
| Cc1cccc(C)c1C1CCN(CCCCNC(=O)c2cc3ccccc3[nH]2)CC1 | 18% | 46% | 4 | 90% (active) | inactive | inactive | inactive | inactive |
| c1csc(-c2nc(N3CCCCC3)ncc2-c2ccsc2)n1 | 72% (active) | -5% | -3 | 89% (active) | inactive | inactive | inactive | inactive |
| Cn1c(-c2ccccc2)cc2c3c(=O)cc(C(F)(F)F)[nH]c3ccc21 | 49% | 21% | -1 | 95% (active) | inactive | inactive | inactive | inactive |
| CS(=O)(=O)c1cccc(-c2cnc3[nH]cc(-c4ccc(CCC(=O)O)cc4)c3c2)c1 | 99% (active) | 1% | -6 | 97% (active) | inactive | inactive | inactive | inactive |
| Cc1nc(N)nc(N)c1OCCCCCCOc1ccccc1 | -3% | 59% (active) | -2 | 95% (active) | inactive | inactive | inactive | inactive |
| CON=Cc1sc(CNCCCNc2cc(=O)c3ccccc3[nH]2)c(C)c1Br | 63% (active) | -8% | -1 | 96% (active) | inactive | inactive | inactive | inactive |
| O=C(C=Cc1ccc(Cl)c(Cl)c1)NCCCCCN1CCCC(CCCNC(=O)c2cccs2)C1 (centres undefined) | 0% | 24% | 1 | 89% (active) | inactive | inactive | inactive | inactive |
| Cc1nc(-c2cccc3c(NC(=O)N4CCc5cc6nccc(N7CCN(C)CC7)c6cc54)cccc23)no1 | 97% (active) | 45% | 2 | 100% (active) | inactive | inactive | inactive | inactive |
| O=C(/C=C/c1ccc(Cl)c(Cl)c1)NCCCCCN1CCCC(c2c[nH]c3ccccc23)C1 (centres undefined) | 22% | 25% | 2 | 99% (active) | inactive | inactive | inactive | inactive |
| CN(CCCCCN1CCC(NC(=O)Nc2ccc(C(F)(F)F)cc2)C1)C(=O)/C=C/c1ccc(Cl)c(Cl)c1 (centres undefined) | 11% | 28% | -3 | 101% (active) | inactive | inactive | inactive | inactive |
| O=c1cc(-c2ccc3ccccc3c2)[nH]c2ccccc12 | 44% | 25% | -3 | 81% (active) | inactive | inactive | inactive | inactive |
| O=C(NCc1cccc(F)c1)Nc1ccc(-c2cccc(-c3nc4ccccc4[nH]3)c2)cc1 | 2% | 14% | 0 | 86% (active) | inactive | inactive | inactive | inactive |
| CC(=O)Nc1ccc(OCCN(Cc2ccccc2C(F)(F)F)c2ccc(C#N)c(C(F)(F)F)c2)c(Cl)c1 | 78% (active) | -6% | -3 | 98% (active) | inactive | inactive | inactive | inactive |
| O=C(/C=C/c1ccc(Cl)c(Cl)c1)NCCCCCN1CCC(NC(=O)Nc2ccc(C(F)(F)F)cc2)C1 (centres undefined) | 6% | 11% | -2 | 100% (active) | inactive | inactive | inactive | inactive |

| Compound | growth inhibition [1] | inhibition [2] | inhibition [3] [%] | growth inhibition [4] | outcome [5] | outcome [6] | outcome [7] | outcome [8] |
| --- | --- | --- | --- | --- | --- | --- | --- | --- |
| COc1ccc(NC(=O)/C=C/c2ccccc2Cl)cc1OCCN1CCC(c2nc3ccccc3[nH]2)CC1 | 16% | 35% | -6 | 92% (active) | inactive | inactive | inactive | inactive |
| Nc1ncc(-c2ccc(F)cc2)cc1-c1nc2ccc(Cl)cc2[nH]1 | 44% | 45% | 0 | 99% (active) | inactive | inactive | inactive | inactive |
| COc1ccc(C=NNc2ccnc3ccccc23)c2ccccc12 | 98% (active) | 27% | 0 | 102% (active) | inactive | inactive | inactive | inactive |
| Cc1noc(-c2ccc(O)cc2O)c1-c1ccc2c(c1)OCCCO2 | 99% (active) | 8% | -4 | 100% (active) | inactive | inactive | inactive | inactive |
| O=C(N[C@@H](CC1CCCCC1)C(=O)NCc1cccc(C(F)(F)F)c1)c1ccc(O)c(-c2ccc(Cl)c(Cl)c2)c1 | 100% (active) | -5% | 5 | 98% (active) | inactive | inactive | inactive | inactive |
| CC(C)(O)CC(C)(C)c1cc(Cl)ccc1O | 1% | 5% | 7 | 96% (active) | inactive | inactive | inactive | inactive |
| Cc1cc2cc(-c3ccc(CN)cc3)ccc2nc1N | 8% | 18% | 4 | 92% (active) | inactive | inactive | inactive | inactive |
| CNCc1cccc(-c2ccc3ccnc(N)c3c2)c1 | 98% (active) | 20% | 3 | 101% (active) | inactive | inactive | inactive | inactive |
| O=C(Nc1ccc(-c2cccc(CN3CCC(O)CC3)c2)cc1)c1cccc(Cl)c1 | 14% | 50% (active) | 3 | 94% (active) | inactive | inactive | inactive | inactive |
| Cc1nc2nc(N)nc(N)c2c(C)c1Cc1ccccc1Cl | -2% | 63% (active) | -3 | 93% (active) | inactive | inactive | inactive | inactive |
| CN(C)CCCOc1ccc(CN2CC[C@H](NC(=O)c3ccc(Cl)c(Cl)c3)C2)cc1Cl | 35% | 65% (active) | 1 | 100% (active) | inactive | inactive | inactive | inactive |
| FC(F)(F)c1ccc2nc(-c3ccc(-c4cccc(CN5CCCCC5)c4)cc3)[nH]c2c1 | 99% (active) | 22% | 2 | 100% (active) | inactive | inactive | inactive | inactive |
| COc1cc(Cc2cnc(N)nc2N)cc(OC(C)C)c1OC | 15% | 10% | 0 | 91% (active) | inactive | inactive | inactive | inactive |
| COc1ccc2c(NN=Cc3ccccc3Cl)ccnc2c1 | 46% | 10% | -6 | 99% (active) | inactive | inactive | inactive | inactive |
| NC(=O)c1ccccc1OCC(=O)Nc1ccc(-c2cccc(-c3nc4ccc(C(F)(F)F)cc4[nH]3)c2)cc1 | 11% | 51% (active) | -8 | 100% (active) | inactive | inactive | inactive | inactive |
| Cn1nc(-c2cccc(CNC3CCc4ccccc43)c2)c2cnc(NC3CCCC3)nc21 (centres undefined) | 23% | 14% | -1 | 100% (active) | inactive | inactive | inactive | inactive |
| COc1ccc(CC(=O)NC(CCN2CCC3(CC2)CN(S(C)(=O)=O)c2ccccc23)c2ccc(Cl)c(Cl)c2)cc1OC (centres undefined) | 77% (active) | 10% | 7 | 92% (active) | inactive | inactive | inactive | inactive |
| COc1ccc2nccc([C@@H](O)CN3CCC(NC(=O)C(c4cc5ccccc5o4)N4CCC(Cc5ccccc5)CC4)CC3)c2c1 (some centres undefined) | 82% (active) | 11% | 0 | 100% (active) | inactive | inactive | inactive | inactive |
| Cc1ccccc1OCCCON1C(N)=NC(N)=NC1(C)C | 97% (active) | 66% (active) | 4 | 95% (active) | inactive | inactive | inactive | inactive |
